Experimental data published in ChEMBL document CHEMBL1157539, “Thousands of chemical starting points for antimalarial lead identification” (Nature, 2010).
In all, about 13,000 compounds were measured (“IFI”: median about 4, highest 2% from about 17 on). Many of the other results were omitted from the sample, so the highest values are more common in it than they were.

Experiment: GSK_TCMDC: Inhibition Frequency Index (IFI). The number of non-kinase HTS assays where a compound showed > 50 % inhibition, expressed as a percentage of the number of such assays in which the compound was tested
Assay type: functional
`COc1ccc(CCN(C)CCOc2ccc(NC(=O)c3cccc4cc5ccccc5nc34)cc2)cc1OC` gave an IFI of 6.67%. Work on `Cc1nc(C)c(-c2ccc(Oc3ccc(Cl)cc3Cl)cc2)c(O)c1Br` yielded an IFI of 1.52%. With `Oc1ccc(CCNc2nc(NCCCOc3ccccc3-c3cccnc3)nc(N3CCNCC3)n2)cc1` the IFI was 6.9%. `N#Cc1cccc(Nc2nccc(NCC(O)c3ccccc3C(F)(F)F)n2)c1` (configuration not stated) showed an IFI of 19.2%. For `Cc1c(Cl)cccc1S(=O)(=O)Nc1cccc(CCN2CCC(N3CCCCC3)CC2)c1`, the IFI was 14.3%. `CC(=O)N1N=C(c2ccc(Cl)cc2)Sc2c1nc(-c1ccccc1)n2C(C)=O` showed an IFI of 0%. `CC(C)(C)OC(=O)Nc1cccc(-c2csc(NC(=N)N)n2)c1` showed an IFI of 4.08%. In the case of `Cc1cccc(NC(=O)NCc2ccccc2)n1`, the IFI is reported as 0.78%. `COc1ccc(CCNCCCCNCCc2ccc(OC)c3ccccc23)c2ccccc12` showed an IFI of 13.9%. For `CNC(=O)C(C)N(c1ccc(Cl)cc1)c1nc(C(C)(C)C)cs1` (configuration not stated), the IFI was 4.76%. In the case of `O=C(Nc1ccc(Cl)cc1C(=O)Nc1cccc(F)c1)c1ccc([N+](=O)[O-])cc1`, the IFI is reported as 1.43%. `COc1ccc(CNCc2ccc(-c3ccc(-c4nc5cc(F)ccc5[nH]4)cc3)cc2)cc1` gave an IFI of 13.1%. Compound `Cc1cc(=NN=Cc2ccccc2F)c2cc(F)ccc2[nH]1` has an IFI of 0%. With `O=C(Nc1ccc2ccccc2c1)c1ccc(CN2CCC(Cc3ccccc3)CC2)cc1` the IFI was 6.21%. In the case of `Cn1c(N=C2NC3(c4ccccn4)NC(=Nc4nc5ccccc5n4C)NC3(c3ccccn3)N2)nc2ccccc21` (configuration not stated), the IFI is reported as 3.6%. For `OC1=C2C(=Nc3ccccc3SC2c2cccs2)c2ccccc21` (configuration not stated), the IFI was 3.5%. In the case of `COc1ccc2[nH]ccc(=NN=Cc3ccc(Cl)cc3)c2c1`, the IFI is reported as 0.74%. Work on `CCCc1cccc(OC)c1OCCCON1C(N)=NC(N)=NC1(C)C` yielded an IFI of 4.51%. `CC(C)Oc1cc2c(cc1NS(=O)(=O)c1ccc(-c3ccc(Cl)cc3)cc1)CCN(C)CC2` gave an IFI of 12.4%. Work on `Oc1ccc2nc(NCCCc3ccccc3)nc(NCCc3ccccc3)c2c1` yielded an IFI of 14.1%. Work on `COc1ccc(Nc2c3ccc(Cl)cc3nc3ccc(OC)cc23)cc1` yielded an IFI of 5.11%. For `COc1cc(NCC(C)CNCc2cn(Cc3ccccc3)c3ccccc23)nc2ccccc12` (configuration not stated), the IFI was 7.19%. Compound `CCCCN1CCN(c2cc(NS(=O)(=O)c3ccc(C(=O)Nc4ccc(C(F)(F)F)cc4)cc3)ccc2OC)CC1` has an IFI of 3.97%. Work on `Nc1nc(N)c2cc(NC(=O)c3ccc(Cl)c(Cl)c3)ccc2n1` yielded an IFI of 15.9%. With `COc1ccc(-c2ccccc2OCCCNc2nc(NCCc3ccc(O)cc3)nc(N3CCNCC3)n2)cc1` the IFI was 13.8%. In the case of `c1cc(CN2CCCCC2)cc(-c2ccc(-c3nc4ccccc4[nH]3)s2)c1`, the IFI is reported as 2.86%. With `CCCOc1ccc(CCNCCCCNCCc2ccc(OCCC)c3ccccc23)c2ccccc12` the IFI was 12.5%. `O=C(NCCCCN1CCC(c2ccc3c(c2OCCCO)CCCC3)CC1)c1ccc(-c2ccc(C(F)(F)F)cc2)c(CO)c1` showed an IFI of 10.1%. `Cc1cc(N(C)C)nc(Nc2ccc(NC(=O)c3c(F)cccc3Cl)cc2)n1` gave an IFI of 1.89%. Compound `CCNc1cc(C)nc(Nc2ccc(NC(=O)c3c(F)cccc3Cl)cc2)n1` has an IFI of 18.2%. `Cc1cccc(CNc2nc(C)cc(N[C@@H](Cc3ccccc3)C(=O)NCc3cccc(F)c3)n2)c1` gave an IFI of 19.1%. Work on `CN(C)c1c(CNCCCCCCNCc2ccc3ccccc3c2N(C)C)ccc2ccccc12` yielded an IFI of 15.7%. Work on `Oc1ccc(CCNc2nc(N/N=C/c3ccc(Cl)cc3)nc(N3CCNCC3)n2)cc1` yielded an IFI of 0.75%. Compound `CCC(C)Oc1ccc(CCCON2C(N)=NC(N)=NC2(C)C)cc1` (configuration not stated) has an IFI of 5.76%. `Nc1c2ccccc2nc2ccc(Cl)cc12` showed an IFI of 9.03%. Work on `c1ccc2cc(CNCCCN3CCN(CCCNCc4ccc5ccccc5c4)CC3)ccc2c1` yielded an IFI of 11.7%. `CCCCNC(=N)c1ccc(OCCCCCOc2ccc(C(=N)NCCCC)cc2)cc1` gave an IFI of 2.26%. With `CS(=O)(=O)CCNCc1nc(-c2ccc3c(Nc4ccc(Cl)cc4F)ccnc3c2)cs1` the IFI was 7.69%. `Cc1cc(N[C@@H](Cc2ccccc2)C(=O)NCCOc2ccccc2)nc(NCC2CCCCC2)n1` showed an IFI of 16.7%. With `CC1(C)NC(N)=NC(=N)N1OCCOc1ccc(Cc2ccccc2)cc1` the IFI was 4.41%. In the case of `Nc1c2ccccc2nc2cc([N+](=O)[O-])ccc12`, the IFI is reported as 6.92%. `Cc1ccccc1Cc1cccc(/N=C(\N)Nc2ccc(Cl)cc2)n1` gave an IFI of 31.2%. Compound `CC(C)COc1ccc(Cl)cc1Cc1ccc(-c2nc3ccc(F)c(F)c3[nH]2)o1` has an IFI of 11.3%. With `CC(=O)c1ccc2nc[nH]c(=O)c2c1` the IFI was 26.1%. With `Nc1c2c(nc3cc(NC(=O)c4ccc([N+](=O)[O-])cc4)ccc13)CCCC2` the IFI was 0%. With `O=C(NCCc1cccc(Cl)c1Cl)c1ccc(N2CCN(c3ccncc3)CC2)nc1` the IFI was 10.4%. With `c1ccc2c(CNCCCCCCNCc3c(OCC4CC4)ccc4ccccc34)c(OCC3CC3)ccc2c1` the IFI was 18.7%. For `CS(=O)(=O)c1ccc2c(c1)CCN(CCC1CCC(NC(=O)c3cc4cccc(Br)c4[nH]3)CC1)CC2` (configuration not stated), the IFI was 7.59%. Work on `CCN(CC)CCN(Cc1ccc(-c2ccc(C(F)(F)F)cc2)cc1)C(=O)Cn1c(CCc2c(F)ccc(F)c2F)nc(=O)c2ccccc21` yielded an IFI of 9.09%. `Cc1cccc2nc(-c3cccc(-c4cccc(CN5CCCC5CN)c4)c3)[nH]c12` (configuration not stated) showed an IFI of 4.95%. `Cc1cc(N[C@@H](Cc2ccccc2)C(=O)NCCOc2ccccc2)nc(NCCc2ccccc2)n1` gave an IFI of 16.3%. For `Cc1[nH]c(C)c(-c2csc3ccccc23)c(=O)c1Cl`, the IFI was 0%. Compound `CC(Cc1ccc(OCCN2CCN(c3cccc(Cl)c3)CC2)cc1)NCC(O)c1cccc(Cl)c1` (configuration not stated) has an IFI of 16.4%. In the case of `CCCCOc1cc2c(cc1OCC)C(C=Cc1ccc(Cl)cc1Cl)=NCC2`, the IFI is reported as 6.67%. `CN(Cc1cccc(F)c1)C1CCN(c2cc(NC(=O)c3cccc(F)c3)ccn2)CC1` gave an IFI of 0%. Compound `CO/C(=C\C=C\c1cc2cc(Cl)c(Cl)cc2[nH]1)C(=O)NCCCCN1CCN(c2ccccc2OC)CC1` has an IFI of 19.1%. `CC(C)COc1ccc(Cl)cc1Cc1ccc(-c2nc3ccc(F)cc3[nH]2)o1` gave an IFI of 15.5%. `N=C(N)Nc1nc(-c2ccc(NC(=N)N3CCC[C@H]3CN3CCCC3)cc2)cs1` showed an IFI of 2.17%. With `COc1cccc(NC(=O)c2cc(Br)cc(N3CCN(c4ccncc4)CC3)c2)c1` the IFI was 12.5%. `O=C(CCc1c[nH]cn1)Nc1ccc(-c2ccc(-c3nc4cc(F)ccc4[nH]3)cc2)cc1` gave an IFI of 6.48%. For `Cc1ccccc1CN1CCCN(Cc2ccc(C(=O)Nc3ccc(Cl)cc3)cc2)CC1`, the IFI was 10.2%. Work on `Cc1nc(-c2cccc(Nc3nccc(NCC(O)c4cccc(C(F)(F)F)c4)n3)c2)cs1` (configuration not stated) yielded an IFI of 11%. For `CN1CCc2cc(NS(=O)(=O)c3ccc(-c4ccc(Cl)cc4)cc3)c(OCCCN3CCCCC3)cc2CC1`, the IFI was 18.6%. `N=C(N)NC(=O)Nc1ccc(Cl)c(Cl)c1` showed an IFI of 1.52%. Compound `O=C(/C=C/c1ccc(C(F)(F)F)cc1)NCCCCCN1CCCN(C(=O)Nc2ccc(Cl)c(Cl)c2)CC1` has an IFI of 20.4%. With `COc1ccc(-c2cncc3ccc(C(=O)NCc4ccncc4)nc23)cc1` the IFI was 6.45%. Work on `c1ccc2[nH]c(-c3ccc(-c4ccc(CNCC5CCCO5)cc4)s3)nc2c1` (configuration not stated) yielded an IFI of 6.86%. `NC(=O)c1ccccc1Nc1nc(Nc2cc[nH]n2)ncc1Cl` showed an IFI of 0%. For `Nc1nc(N)c2c(ccc3c2ccn3Cc2ccc3c(c2)OCO3)n1`, the IFI was 6.67%. With `CCN(CC)c1ccc(C(c2ccc(N(CC)CC)cc2)c2ccc([N+](=O)[O-])cc2)cc1` the IFI was 4.35%. `Cc1cccc2nc(-c3cccc(-c4cccc(CNCc5ccc(S(C)(=O)=O)cc5)c4)c3)[nH]c12` showed an IFI of 8.65%. For `NC(=O)COc1c(C2CCN(CCCCNC(=O)c3ccc(-c4ccc(Cl)cc4)c(O)c3)CC2)ccc2c1CCCC2`, the IFI was 13.8%. With `O=C(Nc1ccc(N2CCC(Nc3ccccn3)CC2)cc1)c1cnc(Cl)c(Cl)c1` the IFI was 17.4%. In the case of `CCC1(c2ccccc2)N=C(N)N(CCCc2ccccc2)C1=O` (configuration not stated), the IFI is reported as 7.14%. `FC(F)(F)COc1ccc2ccccc2c1CCNCCCCNCCc1c(OCC(F)(F)F)ccc2ccccc12` gave an IFI of 23.4%. In the case of `N=C1C=C(N)C(=O)c2ccccc21`, the IFI is reported as 20.8%. Compound `N#Cc1ccc(CNCCCCCCNCc2ccc(C#N)c3ccccc23)c2ccccc12` has an IFI of 7.04%. `CO/C(=C\C=C\c1cc2cc(Cl)c(Cl)cc2[nH]1)C(=O)NCCCNC12CC3CC(CC(C3)C1)C2` showed an IFI of 21.1%. Compound `Cc1[nH]c(C)c(-c2ccc(-c3ccc(Cl)cc3)cc2)c(=O)c1Cl` has an IFI of 0.76%. In the case of `Cc1cnc(C(=O)Nc2ccc3c(c2)CCCN(Cc2c[nH]c4cnccc24)C3)cn1`, the IFI is reported as 0%. For `Cc1cc(Nc2ccc(O)cc2)nc2cc(O)ccc12`, the IFI was 3.85%. Compound `CCC(C)c1ccc(Nc2nc(C)cc(N(CC)CCCN3CCCCC3)n2)cc1` (configuration not stated) has an IFI of 19.5%. In the case of `Cc1cc(NCCC(=O)NCCc2ccccc2)nc(NCCc2ccc(F)cc2)n1`, the IFI is reported as 4.55%. With `FC(F)(F)COc1c(CCNCCCCNCCc2ccc3ccccc3c2OCC(F)(F)F)ccc2ccccc12` the IFI was 19.3%. In the case of `COc1ccc2c(c1CNCCCCCCNCc1c(OC)ccc3c1CCCC3)CCCC2`, the IFI is reported as 11.9%. `O=C(Cc1cccc(O)c1)Nc1ccc(-c2cccc(-c3nc4cc(C(F)(F)F)ccc4[nH]3)c2)cc1` gave an IFI of 8.93%. With `CC1(CCN2CCC(c3c[nH]c4cnccc34)CC2)CCCc2c(Br)cccc2C1=O` (configuration not stated) the IFI was 8.51%. Compound `Fc1ccc(C=NNc2nc3ccccc3[nH]2)cc1` has an IFI of 1.42%. Compound `O=C(Nc1ccc(Cl)c(Cl)c1)Nc1cc(C(F)(F)F)ccc1Cl` has an IFI of 5.71%. `CCCCNc1cc(NCCCC)c2c(n1)[nH]c1ccccc12` showed an IFI of 19.4%. `C=CCNC(CCCCC)c1ccc(OCCOc2ccc(C(CCCCC)NCC=C)cc2)cc1` (configuration not stated) gave an IFI of 18.3%. In the case of `O=S(=O)(Nc1cc2c(cc1OCCCN1CCCCC1)CCNCC2)c1ccc(-c2ccc(Cl)cc2)cc1`, the IFI is reported as 11.9%.
